Results reported in PubChem BioAssay AID1210 (NMMLSC, 2008).
The source made the active and inactive calls.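 How the source made its calls: active means blocks over 70% of labeled estradiol binding at 10 µM, or over a set limit at 100 nM; inactive means the rest.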

Target: Estrogen receptor beta (Homo sapiens) (UniProt Q92731)
Assay: displacement of fluorescent estrogen from ERbeta – cell-based, Cos7 ERbeta-GFP, flow cytometry, primary screen (AID 1210);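 further: 0% = DMSO vehicle wells and 100% = complete loss of labeled estradiol signal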
Conditions: fluorescent estrogen binding, stronger effect = higher value
[1] = ligand binding inhibition, at 0.1 µM

Sequence of Estrogen receptor beta (Homo sapiens) (Q92731 whole entry, looked up): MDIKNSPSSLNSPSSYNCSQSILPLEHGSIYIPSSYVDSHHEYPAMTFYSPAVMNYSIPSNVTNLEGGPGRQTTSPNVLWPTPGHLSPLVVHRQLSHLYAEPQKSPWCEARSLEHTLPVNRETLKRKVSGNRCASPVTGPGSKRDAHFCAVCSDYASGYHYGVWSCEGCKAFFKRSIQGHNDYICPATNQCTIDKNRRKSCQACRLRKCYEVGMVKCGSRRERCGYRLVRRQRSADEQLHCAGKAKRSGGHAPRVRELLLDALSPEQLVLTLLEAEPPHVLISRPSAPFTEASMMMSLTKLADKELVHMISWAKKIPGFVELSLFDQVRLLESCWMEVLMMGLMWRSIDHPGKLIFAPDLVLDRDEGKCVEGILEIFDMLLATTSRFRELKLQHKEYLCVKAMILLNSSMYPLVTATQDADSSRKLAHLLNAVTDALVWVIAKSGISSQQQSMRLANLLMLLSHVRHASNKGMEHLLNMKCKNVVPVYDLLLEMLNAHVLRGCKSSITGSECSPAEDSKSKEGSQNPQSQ

Structure (SMILES) | inhibition (at 10 µM) | inhibition [1] [%]
O=C(Nc1cccc(-c2cn3cccnc3n2)c1)c1ccc2c(c1)OCO2 | 26% (inactive) | 48
CCN1CCc2nc(NC(=O)Cc3ccc4c(c3)OCCO4)sc2C1 | 26% (inactive) | 4
COc1cc2c3c(c1)/C(=C1/SC(NC(C)=O)=NC1=O)C(=O)N3C(C)(C)C=C2C | 37% (inactive) | 4
Cc1nn(-c2ccccc2)c(C)c1NC(=O)Cc1cccs1 | 67% (inactive) | 25
O=C1c2ccccc2C(=O)N1/N=C/c1ccc(O)c(O)c1 | 58% (inactive) | 54
O=c1[nH]c(N/N=C/c2ccc(O)cc2)nc2ccccc12 | 34% (inactive) | 13
C=C1C2C[C@H](O)C(C)(C)[C@@]2(O)[C@H](O)C[C@]23C[C@@](C)(O)[C@H](CC[C@H]12)[C@H]3O (some centres not stated) | 70% (inactive) | 1
Oc1ccc(-c2nnc(-c3ccccc3)c(-c3ccccc3)n2)cc1 | 38% (inactive) | 25
O=c1cc(-c2ccc(O)c(O)c2)oc2c(C3O[C@H](CO)[C@@H](O)[C@H](O)[C@H]3O)c(O)cc(O)c12 (some centres not stated) | 40% (inactive) | 17
C[C@]12CC[C@@H]3c4ccc(O)cc4[C@@H](O)C[C@H]3[C@@H]1CC[C@@H]2O | 74% (active) | 56
Cc1nnc(SCC(=O)NC(=O)NCc2ccco2)n1Cc1ccccc1 | 71% (active) | 53
Cc1ccc(-c2n[nH]c(=S)n2/N=C/C=C\c2ccccc2[N+](=O)[O-])cc1 | 74% (active) | 4
O=S(=O)(NCCc1csc(-c2cccnc2)n1)c1ccc(Cl)s1 | 69% (active) | 78
COC(=O)c1ccc2c(=O)n(CCCCCC(=O)NCc3ccc4c(c3)OCO4)c(=O)[nH]c2c1 | 68% (inactive) | 20
COc1nc(-c2ccc(Cl)cc2)ccc1-c1noc(-c2ccco2)n1 | 72% (active) | 56
COc1ccc(C2Nc3ccccc3C(=O)N2c2ccc(Cl)cc2)cc1Cn1cc([N+](=O)[O-])cn1 (configuration not stated) | 63% (inactive) | 36
Cc1ccc2c(Cl)cc(Cl)c(OCC(=O)NCc3ccco3)c2n1 | 29% (inactive) | 38
COc1ccc2[nH]c3c(c2c1)CCn1c-3nc2ccccc2c1=O | 16% (inactive) | 36
O=c1oc2ccccc2n1CCn1c2ccccc2c2nc3ccccc3nc21 | 70% (inactive) | 18
CC(=O)N1c2ccc(Cl)cc2C2C=CCC2C1c1cccc2ccccc12 (configuration not stated) | 51% (inactive) | 6
CSc1nc2c(c(=O)[nH]1)C(c1cccs1)C1=C(CCCC1=O)N2 (configuration not stated) | 71% (active) | 33
O=c1cc(CSc2nnc(-c3cccs3)n2Cc2ccccc2)nc2sc3ccccc3n12 | 54% (inactive) | 26

Structure (SMILES) | inhibition (at 10 µM) | inhibition [1] [%]
COc1ccc(NC(=O)CN(c2ccccc2)S(=O)(=O)N(C)C)cc1OC | 40% (inactive) | 15
Cn1c(SCC(=O)Nc2sccc2C#N)nnc1-c1ccccc1 | 12% (inactive) | 13
CCOc1cccc2cc(-c3cn4cc(C)ccc4n3)c(=O)oc12 | 27% (inactive) | 16
COc1cc2c(cc1OC)C(Cc1ccc(O)cc1)N(C)CC2 (configuration not stated) | 56% (inactive) | 6
CCc1oc2ccccc2c1C(=O)c1cc(Br)c(O)c(Br)c1 | 45% (inactive) | 9
CC1Cc2ccccc2N1C(=O)CSc1nnc(-c2ccc(S(=O)(=O)N3CCCC3)cc2)o1 (configuration not stated) | 54% (inactive) | 19
Cc1noc(C)c1COc1ccc(C(=O)OCC(=O)N2c3ccccc3NC(=O)C2(C)C)cc1 | 42% (inactive) | 30
O=C(COC(=O)CCOc1ccccc1)NCc1ccco1 | 54% (inactive) | 37
CCOC(=O)C1=c2/c(=C/c3ccccc3OC)c(N)c(C#N)n2C(=O)C(c2ccccc2OC)S1 (configuration not stated) | 34% (inactive) | 46
Oc1ccc(/C=C/c2nc(-c3ccccc3O)n(-c3ccccc3)n2)cc1 | 44% (inactive) | 31
O=C(Cn1ncc2c(=O)oc3ccccc3c21)Nc1nc2ccccc2s1 | 35% (inactive) | 7
O=C(c1cccs1)N1N=C(c2ccc(O)cc2)CC1c1ccccc1 (configuration not stated) | 68% (inactive) | 23
O=c1cc(O)c2sc(Nc3ccc(F)cc3)nc2[nH]1 | 8% (inactive) | 9
O=C(CSc1nnc(Nc2ccccc2F)s1)NCc1ccco1 | 4% (inactive) | 48
O=C(COC(=O)c1cccc(S(=O)(=O)N2CCc3ccccc3C2)c1)NCc1ccco1 | 29% (inactive) | 5
Oc1ccc(C=Nc2ccc(N3CCOCC3)cc2)c(O)c1 | 51% (inactive) | 63
Cc1oc2c(C)c(O)ccc2c(=O)c1N1C(=O)c2ccccc2C1=O | 16% (inactive) | 18
COc1cccc(-c2[nH]nc3c2C(c2ccoc2)C(C#N)=C(N)O3)c1 (configuration not stated) | 54% (inactive) | 29
COc1cc(-c2nc3ccc4ccccc4c3c3c2CCC3)ccc1O | 0% (inactive) | 59
O=C(Nc1nccs1)c1ccc2nccnc2c1 | 36% (inactive) | 25
C[C@@H]1O[C@@H](Oc2c(-c3cc(O)c(O)c(O)c3)oc3cc(O)cc(O)c3c2=O)[C@H](O)[C@H](O)[C@H]1O | 31% (inactive) | 30
COc1cc(O)c2c(=O)c3c(OC)c(O)ccc3oc2c1 | 41% (inactive) | 25

Structure (SMILES) | inhibition (at 10 µM) | inhibition [1] [%]
COc1ccc(-c2cn3c(C)c(C(=O)Nc4ccncc4)sc3n2)cc1 | 60% (inactive) | 19
C1=C(N2CCOCC2)/C(=C/c2nc3ccccc3[nH]2)CC1 | 26% (inactive) | 20
COc1cccc(NS(=O)(=O)c2ccc3c(c2)C2C=CCC2C(c2ccc(C(=O)O)cc2)N3)c1 (configuration not stated) | 0% (inactive) | 9
O=C(O)c1cc(-c2ccco2)nc2ccc(Br)cc12 | 63% (inactive) | 9
CCOc1ccc2nc(NC(=O)CCC(=O)c3cccs3)sc2c1 | 29% (inactive) | 33
COCCNC(=O)c1c(N)n(/N=C/c2cccs2)c2nc3ccccc3nc12 | 29% (inactive) | 32
O=S(=O)(/N=C(/Sc1ccccc1)c1ccccc1)c1ccccc1 | 32% (inactive) | 20
C/C(N)=C(/C#N)C(=O)CSc1nnc(Cc2ccccc2F)n1N | 22% (inactive) | 7
Cc1csc(C(C#N)C(=O)c2ccncc2)n1 (configuration not stated) | 13% (inactive) | 4
Nc1ccc2nc(-c3cccnc3)[nH]c2c1 | 50% (inactive) | 20
O=C(O)c1ccc2c(c1)[C@@H]1C=CC[C@@H]1[C@H](c1ccccn1)N2 | 0% (inactive) | 25
O=C1C=CC(O)(c2cc(=O)c3c(O)cc(O)cc3o2)C=C1 | 29% (inactive) | 8
CCOC(=O)CN1C(c2ccc(O)cc2)Nc2ccc(Br)cc2C1c1ccccc1 (configuration not stated) | 48% (inactive) | 23
O=C(COC(=O)CC1CCCC1)Nc1cc2c(cc1Cl)C(=O)c1ccccc1C2=O | 47% (inactive) | 15
CCNC(=O)c1ccc2c(c1)C1C3CCC(C3)C1C(c1ccccc1)N2 (configuration not stated) | 29% (inactive) | 58
Cc1cs/c(=N\N=C\c2ccc(O)cc2)n1Cc1ccco1 | 45% (inactive) | 21
COc1ccc2c(c1)c1nc3ccccc3nc1n2CCCN1C(=O)c2ccccc2C1=O | 49% (inactive) | 18
CCc1cccc2c(C(=O)Cn3nnc(-c4ccc(OC)c(OC)c4)n3)c[nH]c12 | 53% (inactive) | 52
COc1ccc(OC)c(NC(=O)CSc2nc3ccccc3c3nc4ccccc4n23)c1 | 70% (inactive) | 16
CCOC(=O)C1=C(C)NC(=O)NC1c1ccco1 (configuration not stated) | 11% (inactive) | 15
Cc1ccc(S(=O)(=O)N2CCCCC2)cc1C(=O)Nc1ncn[nH]1 | 13% (inactive) | 23
COc1ccccc1N1CCN(C(=O)c2ccc3nc(-c4ccco4)c(-c4ccco4)nc3c2)CC1 | 60% (inactive) | 11
